# Shown are actives, neighbours in structure and some others; about 3.8% of the full set was active somewhere.
# HT1080 IDH1KD tx: toxicity to HT-1080 IDH1 knockdown cells (counter line); 2% of 360,000 active; HT-1080 IDH1 knockdown viability, ATP luminescence, 48 h; Potency, µM (top dose mostly 46.1 µM), without a hit: at the top dose activity, negative = toxicity, most hits filed as cytotoxic;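 also: 0% = DMSO wells and -100% = cell-free medium wells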
#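 Luminescent ATP read-out (CellTiter-Glo, 10 min at room temperature) after 48 h compound exposure at 37 °C gave viability of IDH1-knockdown HT-1080 cells. Activity was normalised to DMSO and cell-free wells, then fitted as concentration-response curves.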
# ATXN2 expr inh: ATXN2 expression inhibition. HEK-293 ATXN2-luciferase reporter, luminescence, 24 h. Potency, µM (titrated, usually from 57 µM), for the others: top-dose activity change, negative = inhibition, usual class: inhibitors. 0.72% of 360,000 active. AID 1745845; also: % is scaled to controls: 0 for no effect and ±100 for the full control effect; nearly all actives have a fitted effect of over 55% in size
#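 qHTS (up to 57 uM final) was run with 24 h compound exposure of reporter cells at 37 °C. Each well was multiplexed: SteadyGlo luminescence measured ATXN2-luciferase expression after a fluorogenic Gly-Phe-AFC viability readout (25 uM final).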
# HT1080NT lethal: kills 2HG-producing HT-1080-NT fibrosarcoma cells; Potency, µM (series often up to 46.1 µM), for the others: top-dose activity, negative = less viability, usual class: cytotoxic; AID 686970; 1.6% of 360,000 active; HT-1080-NT fibrosarcoma viability, CellTiter-Glo ATP luminescence, 48 h;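 also: NT is the 2HG producing partner of a matched IDH1 knockdown line; 0% = DMSO-treated cells and -100% = media-only wells without cells; nearly all actives have a fitted effect of over 55% in size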
#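 Read-out is CellTiter-Glo luminescence after 10 minutes at room temperature, following 48 hours' compound treatment of HT-1080-NT cells (750 cells/well, RPMI, 5% FBS, 37 degrees C).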
# HepG2 viability: counter-screen for TGF-b inhibitors: cytotoxicity in HepG2 cells | HepG2 CAGA-GFP viability, ATP luminescence, 18 h | Potency, µM (top dose mostly 46.1 µM), for inactives: at the highest dose activity change, negative = cytotoxicity, most hits filed as cytotoxic | 0.76% of 410,000 active
#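 HepG2 CAGA-GFP cells (1000/well, DMEM with 1% FBS) received compound, then TGF-beta at 500 pg/mL final, and were incubated 18 hours at 37 degrees C. Viability was read by CellTiter-Glo luminescence. Media-only wells were set as complete cell-killing and DMSO as no toxicity.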
# ATXN viability: reduces viability in counter-screen for ATXN expression inhibitors; S2 cells (HEK-293 line with an ATXN2-luciferase reporter) viability, CellTiter-Fluor protease fluorescence, 24 h; Potency, µM (titrated, usually from 56.7 µM), most hits filed as cytotoxic; 0.49% of 400,000 active; also: nearly all actives have a fitted effect of over 40% in size
# TGFb SMAD3 inh: inhibitors of TGF-b signaling; Potency, µM (highest dose often 46.1 µM), inactives show at the top dose activity, negative = inhibition, hits mostly inhibitors; 1.2% of 410,000 active; HepG2 CAGA-GFP TGF-b/SMAD3 reporter, GFP fluorescence, 18 h; TGF-beta stimulated, 500 pg/mL final; AID 588855; also: % is scaled to controls: 0 for no effect and ±100 for the full control effect; nearly all actives have a fitted effect of over 65% in size
#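 HEPG2 CAGA-GFP, 1000 cells/well; 2 h settle, 37 C; cpd via pin tool; TGF-b 500 pg/mL final; 18 h, 37 C; GFP imaging ex488/em500-530; %Activity normalised to -TGF-b and +DMSO controls; CRC fit, curve class.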
# * = called active by the depositor; i = inactive; ? = inconclusive; · = no result given; [ ] = remark or other dose. Calls follow the shape of the dose curve; as a rule, active = well fitted curve in the direction sought with a large enough effect; inconclusive = small, poorly fitted or top-dose-only effect, or another doubt; inactive = no such curve, though single readings can be large; an effect the other way counts as inactive or inconclusive. Potency is read from the fitted curve at half-maximal effect.
SMILES,HT1080 IDH1KD tx,ATXN2 expr inh,HT1080NT lethal,HepG2 viability,ATXN viability,TGFb SMAD3 inh
O=C(Cn1cnc2c(NCc3ccccc3)ncnc21)NCc1ccccc1,6.51µM*,-0.6%,8.2µM*,3.6%,i,-16.7%
CC1CCCN(CCOCCOc2ccc(Cl)cc2Br)C1 (configuration not stated),11.2µM*,?,22.4µM*,-37.3%,?,?
COc1ccc2c(c1)CC[C@H]1[C@@H]2CC[C@]2(C)[C@@H](NCCCCCCN3C(=O)C=CC3=O)CC[C@H]12,·,39.7%,·,·,·,·
Cc1cccc(NC(=O)c2ccc(Cn3nc(N4CCN(c5ccccc5)CC4)ccc3=O)o2)c1C,·,?,·,-13.4%,?,?
CC1CCCN(CCOCCOc2ccc(Br)cc2Cl)C1 (configuration not stated),?,-17.7%,?,-19.0%,i,-24.2%
CCCCCCCCN1C(=O)[C@H](CC(=O)NCc2cccc(C(F)(F)F)c2)C[C@@]2(C(=O)OCC)CCCC=C12,14.6µM*,-8.4%,-27.0%,·,?,·
Cc1cc(C)c(/C=N/NC(=O)c2nnn(-c3nonc3N)c2CN2CCC(C)CC2)c(C)c1,?,-23.1%,?,-126.7%,?,?
CCc1ccc(CNC(=O)CCc2c(C)nn(-c3ccc(N4CCCC4)nn3)c2C)cc1,·,·,·,-3.5%,·,-14.9%
O=c1c2ccccc2c2ccccc2c(=O)n1Nc1ccccc1,13µM*,·,?,-36.1%,?,-4.7%
Nc1cc(N2CCOCC2)c(Cl)cc1[N+](=O)[O-],16.4µM*,?,?,4.4%,i,4.9%
O=C(CCl)NC(Cc1ccccc1)c1ccccc1 (configuration not stated),16.4µM*,?,?,-24.3%,?,-3.6%
COc1ccc(NC(=O)C(=O)NCC(c2ccc3c(c2)OCO3)N2CCN(C)CC2)cc1 (configuration not stated),·,·,·,-1.7%,·,0.0%
CC1SC(=S)N(c2ccc(N(C)C)cc2)C1=O (configuration not stated),?,-20.8%,-0.6%,-74.6%,i,15.8µM*
Cc1ccc(C(=O)N(CCCN(C)C)c2nc3ccc(Cl)cc3s2)cc1C,23.1µM*,?,23.1µM*,22.4µM*,?,?
c1ccc(CNc2ncnc3c2cnn3-c2ccccc2)cc1,?,0.9%,?,2.8%,i,14.6%
CCCCN(CCCNC(=O)CN1N=C(c2ccc(C)cc2)CCC1=O)c1ccccc1,·,·,·,-82.3%,·,12.6µM*
C/C=C/COC(=O)c1[nH]c2c(c1C)C(=O)CC(c1ccco1)C2 (configuration not stated),0.651µM*,?,1.03µM*,-9.8%,?,?
CC1CCC(C(C)C)C(OC(=O)Cn2c(-c3ccc(F)cc3)[n+](C)c3ccccc32)C1 (configuration not stated),10.3µM*,8.91µM*,18.4µM*,-50.9%,?,8.91µM*
CCCCNc1nc(Oc2ccc(OCC)nn2)nc(N2CCOCC2)n1,·,36.4%,·,0.1%,i,8.0%
CN(C)c1ccc(C=O)c(F)c1,·,·,·,7.9%,·,3.5%
Cc1ccc(NC(=O)N2CCCN(Cc3ccc(F)cc3)C2)cc1C,16.4µM*,-24.6%,14.6µM*,-89.7%,i,-6.6%
Cc1ccc2c(=O)cc(C(=O)NCc3ccccc3)oc2c1,·,-9.7%,·,-11.0%,?,-27.1%
Cc1cccc(Cn2cnc3c(cnn3C(C)(C)C)c2=O)c1,·,·,·,-65.9%,·,?
COc1ccc(-c2cn3cc(C)ccc3n2)cc1F,-2.2%,?,-8.6%,15.8µM*,i,?
CC(C)(C)n1ncc2c(=O)n(Cc3cccc(Oc4ccccc4)c3)cnc21,·,·,·,-2.6%,·,-17.7%
SMILES,HT1080 IDH1KD tx,ATXN2 expr inh,HT1080NT lethal,HepG2 viability,ATXN viability,TGFb SMAD3 inh
O=C(N/N=C/c1ccccn1)c1cc([N+](=O)[O-])cc([N+](=O)[O-])c1,-9.4%,·,-11.0%,-51.6%,?,4.47µM*
COc1cccc(/C=N/NC(=O)C(=O)NCc2ccco2)c1OC,16.0%,2.9%,10.5%,-10.1%,i,-12.8%
COC(=O)c1ccc2nc(-c3cccc(Br)c3)c(Cc3ccccc3OC)n2c1,11.6µM*,8.3%,9.9%,·,i,·
COc1ccc(OC)c(NC(=O)Nc2nc(C(N)CCc3ccccc3)cs2)c1 (configuration not stated),20.6µM*,?,?,15.8µM*,·,?
CC(C)(C)c1ccc(O)c(N=Cc2cccc([N+](=O)[O-])c2)c1,12.0%,·,5.4%,·,·,·
CC(=NCCc1c(C)[nH]c2ccc(OCc3ccccc3)cc12)C1=C(O)CC(c2ccccc2)CC1=O (configuration not stated),-16.9%,-15.8%,-28.9%,3.7%,i,11.8%
Cc1ccc(NC(=S)N/N=C/c2c(Cl)cccc2Cl)c(C)c1,0.517µM*,43.8%,?,4.2%,?,-28.4%
CO[C@H]1C=CO[C@@]2(C)Oc3c(C)c(O)c4c(O)c(c(C=NN5CCN(C)CC5)c(O)c4c3C2=O)NC(=O)C(C)=CC=C[C@H](C)[C@H](O)[C@@H](C)[C@@H](O)[C@@H](C)[C@H](OC(C)=O)[C@@H]1C,-16.0%,18.7%,-15.6%,-14.8%,28.2µM*,-26.3%
Cc1ccc2[nH]c(C(=O)N3CCc4c(cnc(C)c4CNC(=O)c4ccccc4F)C3)cc2c1,·,·,·,·,i,·
CCCN(CCC)c1nc(-c2ccccn2)nc2ccccc12,9.2µM*,?,?,-54.1%,?,?
Cc1cc(Nc2cccc(C(F)(F)F)c2)nc2ccc(NC(=O)c3cccc(Cl)c3)cc12,·,?,·,12.6µM*,i,?
COc1ccc(Oc2c(Cl)cnn(-c3ccc(C)cc3)c2=O)cc1,-3.6%[9.24 µM],?,?,-38.8%,i,?
CCn1c(-c2ccccc2)c(C(=O)CCl)c2ccccc21,20.6µM*,·,?,8.7%,3.98µM*,3.2%
Nc1c(C(=O)Nc2ccccc2Br)sc2nc(-c3cccs3)ccc12,·,?,·,-1.6%,·,-0.9%

# Compound activity from PubChem BioAssay.
